Data on eight compounds can be found in PubChem BioAssay (Tox21).

A short description of experiment [1]: qHTS assay to identify small molecule that activate the aryl hydrocarbon receptor (AhR) signaling pathway - cell viability counter screen (AID 743086).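 Further: HepG2 liver cells carrying the AhR DRE luciferase reporter; series mostly up to about 70 µM; nearly all actives have a fitted effect of over 45% in size.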 In short, it runs like this:
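Cytotoxicity counter screen: CellTiter-Fluor signal (30 min, 37 C) in 4000 HepG2 cells/well carrying the DRE-luciferase reporter, following 24 h compound exposure at 37 C.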
On the technique in general: Quantitative high-throughput screening tests each substance at several concentrations.

In experiment [2] the target is Peroxisome proliferator-activated receptor gamma (Homo sapiens) (UniProt P37231). The experiment can be described thus: qHTS assay to identify small molecule agonists of the peroxisome proliferator-activated receptor gamma (PPARg) signaling pathway (AID 743094; active means well fitted activation curve with a large enough effect in the signal ratio in the repeat runs, not every such curve was filed as active; the % refers to the signal ratio). The procedure, abridged:
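Stably transfected HEK293H cells (GeneBLAzer PPARg UAS-bla) were incubated with test substances for 17 h at 37C after a 5 h pre-incubation; beta-lactamase activity was then detected by FRET substrate fluorescence.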

Experiment [3] shares this target. In words: qHTS assay to identify small molecule antagonists of the peroxisome proliferator-activated receptor gamma (PPARg) signaling pathway (AID 743191; calls by dose curve; further: nearly all actives have a fitted effect of over 30% in size; further: potency means the concentration at half of the fitted maximal effect). In short, it runs like this:
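Beta-lactamase reporter under UAS control in HEK293H PPARg-bla cells; compound treatment 17 h at 37C. Read-out: fluorescence intensity after 1 h room-temperature incubation with LiveBLAzer B/G FRET substrate.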

Experiment [4] is described as follows: qHTS assay to identify small molecule antagonists of the peroxisome proliferator-activated receptor gamma (PPARg) signaling pathway - cell viability counter screen (AID 743194). Further: nearly all actives have a fitted effect of over 55% in size. The procedure, abridged: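 Viability was measured as CellTiter-Glo luminescence in GeneBLAzer PPARg UAS-bla HEK293H cells. These cells had been exposed 17 h at 37 C to compounds together with rosiglitazone at 50 nM final, with the beta-lactamase readout taken in the same wells.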

Experiment [5] can be described thus: qHTS assay for small molecule agonists of the antioxidant response element (ARE) signaling pathway (AID 743202; active means well fitted activation curve with a large enough effect in the signal ratio in the repeat runs, not every such curve was filed as active; the % refers to the signal ratio; further: potency means the concentration at half of the fitted maximal effect). The procedure, abridged: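 Quantitative high-throughput format in HepG2 cells bearing an integrated ARE-beta-lactamase reporter. Compound exposure lasted 16 h at 37 C, and fluorescence was read 2 h after adding LiveBLAzer B/G substrate at room temperature.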

Experiment [6] in a line: qHTS assay for small molecule agonists of the antioxidant response element (ARE) signaling pathway - cell viability counter screen (AID 743203; calls by dose curve; further: nearly all actives have a fitted effect of over 55% in size). In short, it runs like this: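 Cells (ARE-bla HepG2, 2,000/well) receive DMSO-dissolved compounds after a 5 hrs rest. Plates incubate 16 hrs at 37C/5% CO2. CellTiter-Glo luminescence is then recorded after 30 min at room temperature.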

Experiment [7] in a line: qHTS assay for small molecule activators of the heat shock response signaling pathway - cell viability counter screen (AID 743209). Further: nearly all actives have a fitted effect of over 50% in size. The procedure, abridged:
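Quantitative HTS format, Tox21 10K library. HeLa cells carrying an HSE-driven beta-lactamase reporter were treated 5 h at 37 C, then assessed for viability by CellTiter-Glo luminescence.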

A short description of experiment [8]: qHTS assay for small molecule activators of the heat shock response signaling pathway (AID 743210; active means well fitted activation curve with a large enough effect in the signal ratio in the repeat runs, with a control signal flat, not every such curve was filed as active; the % refers to the signal ratio;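 further: HeLa cells with beta-lactamase reporter driven by heat shock elements; series mostly up to about 63 µM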). The procedure, abridged: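 HeLa HSE-bla cells, overnight plating; cpd in DMSO 5 h, 37 C; LiveBLAzer B/G FRET substrate 2.5 h RT; fluorescence intensity read.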
Experiment [9] can be described thus: qHTS assay to identify small molecule agonists of the peroxisome proliferator-activated receptor delta (PPARd) signaling pathway - cell viability counter screen (AID 743211). Further: nearly all actives have a fitted effect of over 55% in size. The procedure, abridged:
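Following 5 h plating at 37 C and 5% CO2, PPARd UAS-bla HEK293H cells took up test compounds for 17 h. Viability was quantified by luminescence 30 min after CellTiter-Glo addition at room temperature.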

Experiment [10] deals with Peroxisome proliferator-activated receptor delta (Homo sapiens) (UniProt Q03181). In words: qHTS assay to identify small molecule agonists of the peroxisome proliferator-activated receptor delta (PPARd) signaling pathway (AID 743212; calls by dose curve). The procedure, abridged:
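HEK293H PPARd-bla cells; 5 h preincubation 37 C/5% CO2; compound (DMSO) 37 C; LiveBLAzer B/G FRET substrate 2 h RT; fluorescence intensity.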

Experiment [11] in a line: qHTS assay to identify small molecule antagonists of the peroxisome proliferator-activated receptor delta (PPARd) signaling pathway - cell viability counter screen (AID 743213). Further: nearly all actives have a fitted effect of over 50% in size. In short, it runs like this:
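Viability counter-screen, qHTS format: PPARd-bla HEK293H, L165041 300 nM final, 17 h compound exposure at 37 C, CellTiter-Glo luminescence after 30 min RT.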

Experiment [12] deals with Peroxisome proliferator-activated receptor delta (Homo sapiens) (UniProt Q03181). In words: qHTS assay to identify small molecule antagonists of the peroxisome proliferator-activated receptor delta (PPARd) signaling pathway (AID 743215; active means well fitted inhibition curve with a large enough effect in the signal ratio in the repeat runs, not every such curve was filed as active; the % refers to the signal ratio;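 further: cells stimulated with agonist L165041 at 300 nM final during compound exposure; series mostly up to about 62 µM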). The procedure, abridged: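 Antagonist-mode beta-lactamase reporter screen: HEK293H cells with UAS-bla under PPARd control, stimulated by 300 nM L165041 (final) alongside test compound for 17 h at 37 C, then FRET fluorescence after 2 h substrate incubation.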
Sequence of Peroxisome proliferator-activated receptor delta (Homo sapiens) (Q03181 whole entry, looked up): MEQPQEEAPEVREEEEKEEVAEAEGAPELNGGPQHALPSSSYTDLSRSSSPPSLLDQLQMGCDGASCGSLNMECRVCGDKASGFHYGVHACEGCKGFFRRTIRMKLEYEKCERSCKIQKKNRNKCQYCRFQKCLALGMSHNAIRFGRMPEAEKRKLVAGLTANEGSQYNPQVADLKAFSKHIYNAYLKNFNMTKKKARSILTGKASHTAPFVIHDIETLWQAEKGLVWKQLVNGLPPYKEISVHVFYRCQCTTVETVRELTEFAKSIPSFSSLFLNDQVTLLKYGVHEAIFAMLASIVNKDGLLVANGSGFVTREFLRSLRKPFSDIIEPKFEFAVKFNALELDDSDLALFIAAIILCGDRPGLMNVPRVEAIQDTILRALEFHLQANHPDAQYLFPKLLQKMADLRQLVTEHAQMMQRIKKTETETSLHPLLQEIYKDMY

Experiment [13] deals with Bile acid receptor (Homo sapiens) (UniProt Q96RI1). The experiment can be described thus: qHTS assay to identify small molecule antagonists of the farnesoid-X-receptor (FXR) signaling pathway (AID 743217; active means well fitted inhibition curve with a large enough effect in the signal ratio in the repeat runs, not every such curve was filed as active; the % refers to the signal ratio). In short, it runs like this: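 Beta-lactamase reporter under UAS control in HEK 293T cells; compound exposure 16 h at 37 °C in the presence of chenodeoxycholic acid (50 uM final); signal from B/G FRET substrate after 2 h at room temperature.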
Sequence of Bile acid receptor (Homo sapiens) (Q96RI1 whole entry, looked up): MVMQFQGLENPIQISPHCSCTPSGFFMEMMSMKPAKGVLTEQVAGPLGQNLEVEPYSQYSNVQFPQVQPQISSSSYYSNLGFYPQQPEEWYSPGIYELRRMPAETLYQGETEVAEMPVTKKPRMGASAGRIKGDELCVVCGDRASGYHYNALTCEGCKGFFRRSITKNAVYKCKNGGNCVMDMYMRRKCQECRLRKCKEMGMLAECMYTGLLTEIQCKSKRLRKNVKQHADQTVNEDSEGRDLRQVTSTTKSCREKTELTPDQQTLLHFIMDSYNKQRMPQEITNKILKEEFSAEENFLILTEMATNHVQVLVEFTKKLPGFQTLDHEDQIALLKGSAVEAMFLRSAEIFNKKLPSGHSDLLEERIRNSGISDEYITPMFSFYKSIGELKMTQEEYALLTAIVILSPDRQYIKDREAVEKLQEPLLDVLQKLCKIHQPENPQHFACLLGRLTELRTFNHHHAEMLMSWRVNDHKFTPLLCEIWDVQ

Experiment [14] in a line: qHTS assay to identify small molecule agonists of the farnesoid-X-receptor (FXR) signaling pathway - cell viability counter screen (AID 743218). Further: nearly all actives have a fitted effect of over 45% in size. The procedure, abridged:
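In GeneBLAzer FXR-UAS-bla HEK 293T cells, compounds act for 16 h at 37 C. Cell viability is then scored in the reporter wells by CellTiter-Glo, 30 min at RT, luminescence.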

In experiment [15] the target is Bile acid receptor (Homo sapiens) (UniProt Q96RI1). In words: qHTS assay to identify small molecule agonists of the farnesoid-X-receptor (FXR) signaling pathway (AID 743220; active means well fitted activation curve with a large enough effect in the signal ratio in the repeat runs, not every such curve was filed as active; the % refers to the signal ratio). In short, it runs like this:
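Beta-lactamase reporter under UAS control in GeneBLAzer FXR HEK 293T cells (5000/well) measured with LiveBLAzer FRET substrate after 2 h at room temperature. Compound exposure lasted 16 h at 37C.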

The nature of experiment [16]: qHTS assay to identify small molecule antagonists of the farnesoid-X-receptor (FXR) signaling pathway - cell viability counter screen (AID 743221; active means well fitted cell-killing curve with a large enough effect in the repeat runs, not every such curve was filed as active; further: nearly all actives have a fitted effect of over 50% in size). In short, it runs like this: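 Compound effects on cell number were measured as CellTiter-Glo luminescence in HEK 293T cells expressing FXR-UAS-bla, after 16 h at 37 C with 50 uM CDCA (final).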
Experiment [17] addresses Vitamin D3 receptor (Homo sapiens) (UniProt P11473). The experiment can be described thus: qHTS assay to identify small molecule agonists of the vitamin D receptor (VDR) signaling pathway (AID 743222; calls by dose curve). In short, it runs like this:
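Agonist activity measured in VDR-bla reporter cells. Exposure 16 h, 37C, 5% CO2; detection by B/G FRET substrate, 2 h RT.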

Experiment [18] shares this target. In words: qHTS assay to identify small molecule antagonists of the vitamin D receptor (VDR) signaling pathway (AID 743223; active means well fitted inhibition curve with a large enough effect in the signal ratio in the repeat runs, not every such curve was filed as active; the % refers to the signal ratio). The procedure, abridged: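 Beta-lactamase activity in VDR-bla cells is measured by FRET substrate fluorescence (2 h, room temperature) after cells spend 16 h at 37C with test compound and 3 nM final 1alpha,25-dihydroxyvitamin D3.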
Experiment [19] can be described thus: qHTS assay to identify small molecule agonists of the vitamin D receptor (VDR) signaling pathway - cell viability counter screen (AID 743224). Further: series mostly up to about 63 µM; nearly all actives have a fitted effect of over 50% in size. In short, it runs like this: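 VDR-bla cell line, quantitative HTS format; 16 h compound incubation (37C, 5% CO2); ATP-based CellTiter-Glo luminescence measured in the reporter assay wells.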
Experiment [20] is described as follows: qHTS assay to identify small molecule antagonists of the vitamin D receptor (VDR) signaling pathway - cell viability counter screen (AID 743225). Further: nearly all actives have a fitted effect of over 50% in size. The procedure, abridged:
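In this counter screen, VDR-bla HEK 293T cells receive test compound plus 3 nM final calcitriol for 16 h at 37C. Room-temperature steps of 2 h with the beta-lactamase substrate, then 30 min with CellTiter-Glo, precede the luminescence read.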

Inconclusive results are not listed. Where a structure was tested more than once in an assay, its records may differ in their call. The source made the active and inactive calls. Unless noted, the call rests on the fitted dose curve; in most records, active means well fitted curve in the direction sought with a large enough effect in the repeat runs; inconclusive means weak or mixed curves; inactive means no such curve, though single readings can be large; an effect the other way counts as inactive or inconclusive.

Sequence of Vitamin D3 receptor (Homo sapiens) (P11473 whole entry, looked up): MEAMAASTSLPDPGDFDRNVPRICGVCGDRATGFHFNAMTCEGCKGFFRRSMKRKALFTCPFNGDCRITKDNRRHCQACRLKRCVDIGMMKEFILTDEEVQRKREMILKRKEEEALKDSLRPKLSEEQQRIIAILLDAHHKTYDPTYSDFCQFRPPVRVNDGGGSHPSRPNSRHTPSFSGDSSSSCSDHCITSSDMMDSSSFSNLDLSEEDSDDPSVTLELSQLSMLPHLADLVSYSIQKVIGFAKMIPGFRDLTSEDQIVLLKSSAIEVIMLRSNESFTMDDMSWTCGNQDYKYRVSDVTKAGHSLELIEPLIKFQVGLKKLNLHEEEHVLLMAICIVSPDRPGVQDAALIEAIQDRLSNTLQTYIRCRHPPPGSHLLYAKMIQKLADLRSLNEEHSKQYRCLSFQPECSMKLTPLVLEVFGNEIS
Sequence of Peroxisome proliferator-activated receptor gamma (Homo sapiens) (P37231 whole entry, looked up): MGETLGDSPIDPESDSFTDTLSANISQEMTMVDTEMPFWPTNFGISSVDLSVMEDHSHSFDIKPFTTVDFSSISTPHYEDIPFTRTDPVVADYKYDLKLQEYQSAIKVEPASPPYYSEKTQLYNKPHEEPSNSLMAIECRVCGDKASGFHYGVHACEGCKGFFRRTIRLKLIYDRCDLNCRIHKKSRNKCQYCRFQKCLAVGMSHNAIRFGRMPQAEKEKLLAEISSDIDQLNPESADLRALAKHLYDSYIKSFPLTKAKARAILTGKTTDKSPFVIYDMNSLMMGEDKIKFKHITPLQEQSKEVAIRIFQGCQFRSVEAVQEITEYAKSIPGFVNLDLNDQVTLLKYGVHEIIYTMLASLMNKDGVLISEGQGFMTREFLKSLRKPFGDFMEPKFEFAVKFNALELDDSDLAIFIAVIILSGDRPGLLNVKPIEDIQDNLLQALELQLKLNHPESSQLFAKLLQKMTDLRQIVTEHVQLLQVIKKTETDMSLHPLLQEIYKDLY

As to `CCC(C)CO` (stereo not drawn), the Potency entry in experiment [1], in experiment [2], in [3], in experiment [4], in experiment [5] and in experiment [6] was “inactive” in each case. In addition, the Potency result in [7], in [8], in [9], in experiment [11], in experiment [12] and in experiment [13] was “inactive” in each case. Also, the Potency entry in experiment [14], in [16] and in experiment [19] was “inactive” each time. Moreover, the outcome in experiment [10], in experiment [15], in [17] and in experiment [18] was inactive.

As to `CCOC(=O)C(C#N)=C(c1ccccc1)c1ccccc1`, the Potency result in experiment [1], in experiment [2], in experiment [4], in [6], in [7] and in experiment [8] was “inactive” each time. In addition, the Potency result in [9], in [11], in experiment [12], in experiment [13], in experiment [14] and in experiment [16] was “inactive” in each case. Moreover, the Potency entry in experiment [19] and in experiment [20] was “inactive” in each case. For the same compound, in [3], the Potency was 49 µM (active) and inactive. Further, the call in experiment [10] and in experiment [15] was inactive.

`CCCCC(CC)COCC1CO1` (stereo not drawn): the Potency result in [1], in experiment [2], in experiment [3], in experiment [4], in [5] and in experiment [6] was “inactive” throughout. Besides, the Potency result in [7], in [8], in experiment [11], in experiment [14], in experiment [16] and in experiment [19] was “inactive” throughout. Moreover, the Potency entry in experiment [20] is “inactive”. The call in [17] and in experiment [18] was inactive.

`Clc1nc(Cl)c(Cl)c(Cl)c1Cl`: the Potency entry in experiment [1], in [2], in [3], in experiment [4], in experiment [6] and in [7] was “inactive” in each case. Besides, the Potency result in experiment [8], in [9], in [11], in experiment [12], in experiment [14] and in experiment [16] was “inactive” each time. Moreover, the Potency entry in experiment [19] was “inactive”. Further, the Potency in experiment [5] is 7.74 µM (active). Further, the outcome in experiment [10], in experiment [17] and in experiment [18] was inactive.

As for `C=C(C)C(=O)OCCOC(=O)C(=C)C`, the Potency entry in experiment [1], in experiment [2], in [3], in experiment [4], in experiment [5] and in experiment [6] was “inactive” throughout. The Potency result in [7], in experiment [8], in experiment [9], in [12], in experiment [14] and in experiment [16] was “inactive” in each case. Moreover, the Potency result in [19] is “inactive”. For the same compound, the compound was called inactive in [10], in experiment [17] and in experiment [18].

`O=C(c1ccccc1)c1ccc(O)cc1O`: the Potency result in experiment [1], in [2], in experiment [3], in experiment [4], in experiment [6] and in experiment [7] was “inactive” in each case. The Potency result in [8], in experiment [11], in experiment [12], in experiment [13], in experiment [14] and in experiment [16] was “inactive” in each case. In experiment [19], the Potency entry is “inactive”. The Potency in experiment [5] was 30.6 µM (active). The compound was classed as inactive in experiment [10] and in experiment [15].

As to `COC(=O)CCC(=O)OC`, the Potency result in experiment [1], in [2], in experiment [3], in [4], in [5] and in [6] was “inactive” in each case. In addition, the Potency entry in [7], in experiment [9], in experiment [11], in experiment [12], in experiment [13] and in experiment [14] was “inactive” each time. The Potency result in experiment [16], in experiment [19] and in experiment [20] was “inactive” in each case. The compound was classed as inactive in experiment [10], in [15], in [17] and in [18].

As for `NC=O`, the Potency result in [1], in experiment [2], in experiment [3], in experiment [4], in experiment [5] and in experiment [6] was “inactive” each time. The Potency entry in [7], in experiment [8], in [9], in experiment [11], in [12] and in experiment [13] was “inactive” in each case. Moreover, the Potency result in experiment [14], in experiment [16] and in experiment [19] was “inactive” each time. Moreover, the call in experiment [10], in experiment [15], in experiment [17] and in [18] was inactive.
